Measurements as given in PubChem BioAssay (Tox21).
Values joined by “and” are separate entries in the source; they are usually repeats but may differ in a detail not shown here. Equal entries are not always repeated. Records with an inconclusive call do not appear. Where a call stands in place of a potency, no number is given. Active and inactive are the calls of the source. The call rests on the fitted dose curve; in most records, active means well fitted cell-killing curve with a large enough effect in the repeat runs; inconclusive means weak or mixed curves, or effect the other way; inactive means no such curve, though single readings can be large or run the other way.

assay: qHTS assay to identify small molecule agonists of the estrogen receptor alpha (ER-alpha) signaling pathway in the presence of an antagonist - cell viability counter screen (AID 1259386); settings: VM7Luc4E2 viability, CellTiter-Fluor fluorescence, 22 h; series mostly up to 92.4 µM; activity change, negative = cytotoxicity: at the top concentration; further: nearly all actives have a fitted effect of over 30% in size
Source text: National Center for Advancing Translational Sciences [NCATS]
NIH Chemical Genomics Center [NCGC]
U.S. Environmental Protection Agency [EPA]
National Institutes of Environmental Health Sciences [NIEHS]
National Toxicology Program [NTP]
U.S. Food and Drug Administration [FDA]
Estrogen receptor (ER), a member of nuclear hormone receptor plays an important role in development, metabolic homeostasis and reproduction. Two subtypes of ER, ER-alpha and ER-beta, have similar expression patterns with some uniqueness in both types. Endocrine disrupting chemicals (EDCs) and their interactions with steroid hormone receptors like ER causes disruption of normal endocrine function. Therefore, it is important to understand the effect of environmental chemicals in ER signaling pathway. For identifying ER agonists, VM7Luc4E2 cell line has been used in the current assay.
VM7Luc4E2 cell line (provided by Denison MS, University of California) endogenously expresses full-length ER-alpha and is stably transfected with a plasmid containing four estrogen responsive elements (ERE) upstream of a luciferase reporter gene. This current screening for measuring luciferase reporter gene activity using VM7Luc4E2 cells against Tox21 10K library collection is a confirmation study on agonist mode screening in presence of ER-antagonist (ICI-182,780) at 10.0nM final concentration. The cytotoxicity of the compounds was tested in parallel by measuring the cell viability using CellTiter-Fluor assay system (Promega, Madison, WI) in the same wells.
Tox21 Assay Protocol Summary:
VM7Luc4E2 cells were cultured in phenol red free assay medium containing 10% charcoal stripped FBS for 5 days prior to the assay. The cells were dispensed at 4,000 cells in 4uL of assay medium per well into white wall/solid-bottom 1536-well plates (Corning Life Sciences, Corning, NY) using a Multidrop Combi (Thermo Fisher Scientific Inc., Waltham, MA) dispenser. After the assay plates were incubated at 37C and 5% CO2 for 24hr, 1uL of 10.0nM (final concentration) ICI-182,780 or assay buffer was added using two separate tips of Flying Reagent Dispenser (FRD, Aurora Discovery, San Diego, CA). Then 23nL of compounds dissolved in DMSO at 15 concentrations and positive controls or DMSO only was transferred to the assay plates by a Pintool station (Wako, San Diego, CA). The assay plates were incubated at 37C and 5% CO2 for 22hr. After 21hr incubation at 37C, 1uL/well CellTiter-Fluor reagent (Promega Corporation, Madison, WI) was added to each well using FRD and after 1hr incubation at 37C and 5% CO2, the fluorescence signal was measured on ViewLux plate reader (PerkinElmer, Shelton, CT).
Potency means the concentration at half of the fitted maximal effect.

Question: With `O=S(=O)(O)c1ccc(O)cc1` as the molecule, how does the Potency read?
Answer: inactive

Question: Which “activity change, negative = cytotoxicity” value does the source give for `CNCCCC12CCC(c3ccccc31)c1ccccc12` here?
Answer: 1.22% [at 42.5 µM] (inactive)

Question: With `CCCCC(CC)COC(=O)c1ccc(N(C)C)cc1` (stereo not given) as the molecule, how does the Potency read?
Answer: inactive

Question: Which Potency does the source give for `COc1cc([C@@H]2c3cc4c(cc3[C@H](O)[C@H]3COC(=O)[C@H]23)OCO4)cc(OC)c1OC` here?
Answer: inactive

Question: With `COC(=O)CCC(=O)OC` as the molecule, how does the Potency read?
Answer: inactive

Question: For `c1ccc2c(c1)Oc1ccccc1S2`, which Potency is on record?
Answer: inactive

Question: With `c1cc(N(CC2CO2)CC2CO2)ccc1OCC1CO1` (stereo not given) as the molecule, how does the Potency read?
Answer: 54.5 µM (active)

Question: Which Potency does the source give for `CC(C(=O)O)c1cccc(C(=O)c2ccccc2)c1` (stereo not given) here?
Answer: inactive

Question: Which Potency does the source give for `CN1C(C(=O)Nc2ccccn2)=C(O)c2ccccc2S1(=O)=O` here?
Answer: inactive

Question: With `COC(C)COC(C)COC(C)CO` (stereo not given) as the molecule, how does the Potency read?
Answer: inactive

Question: For `Nc1ccc(Nc2ccccc2)cc1`, which Potency is on record?
Answer: 30.6 µM (active) and 19.3 µM (active)

Question: Which Potency does the source give for `O=CCc1ccccc1` here?
Answer: inactive

Question: With `O=C(O)c1ccccc1Nc1cccc(C(F)(F)F)c1` as the molecule, how does the Potency read?
Answer: inactive

Question: Which Potency does the source give for `CCCCC/C=C/C=C/C=O` here?
Answer: inactive

Question: For `Cc1[nH]c(=O)c(C#N)cc1-c1ccncc1`, which “activity change, negative = cytotoxicity” value is on record?
Answer: 1.38% [at 42.5 µM] (inactive)

Question: With `CC(C)Oc1ccc2c(=O)c(-c3ccccc3)coc2c1` as the molecule, how does the Potency read?
Answer: inactive

Question: For `C#C[C@]1(O)CC[C@H]2[C@@H]3CCC4=Cc5oncc5C[C@]4(C)[C@H]3CC[C@@]21C`, which Potency is on record?
Answer: inactive

Question: Which Potency does the source give for `C=C(C)C1CC=C(C)CC1` (stereo not given) here?
Answer: inactive

Question: For `CCOC(=O)C(C#N)=C(c1ccccc1)c1ccccc1`, which Potency is on record?
Answer: inactive

Question: Which “activity change, negative = cytotoxicity” value does the source give for `COc1ccc(C(=O)CC(=O)c2ccc(C(C)(C)C)cc2)cc1` here?
Answer: 7.03% [at 42.5 µM] (inactive)

Question: With `O=C1OC2(c3cc(Br)c(O)c(Br)c3Oc3c2cc(Br)c(O)c3Br)c2c(Cl)c(Cl)c(Cl)c(Cl)c21` as the molecule, how does the Potency read?
Answer: 24.4 µM (active) and 13.2 µM (active)

Question: With `CCCC(=O)O` as the molecule, how does the Potency read?
Answer: inactive

Question: For `CCC(C)OC(=O)c1ccc(O)cc1` (stereo not given), which Potency is on record?
Answer: inactive

Question: Which Potency does the source give for `CN(C)CCN(Cc1cccs1)c1ccccn1` here?
Answer: inactive

Question: Which Potency does the source give for `Cc1ccc2c(n1)Oc1ccc(C(C)C(=O)OCC(=O)N(C)C)cc1C2` (stereo not given) here?
Answer: inactive

Question: With `Cc1cccc(C(=O)O)c1` as the molecule, how does the Potency read?
Answer: inactive

Question: Which Potency does the source give for `O=P(O)(O)O` here?
Answer: inactive

Question: Which Potency does the source give for `O=C=Nc1ccc(Cc2ccc(N=C=O)cc2)cc1` here?
Answer: inactive

Question: For `O=[N+]([O-])c1ccc2c(c1)Cc1ccccc1-2`, which Potency is on record?
Answer: inactive

Question: Which Potency does the source give for `CCCCOCCOCCOCCO` here?
Answer: inactive

Question: Which Potency does the source give for `Cc1ccc(C)c(O)c1C` here?
Answer: inactive

Question: For `COC(=O)Nc1nc2ccc(S(=O)c3ccccc3)cc2[nH]1` (stereo not given), which Potency is on record?
Answer: inactive

Question: For `COC(=O)C1=C(C)NC(C)=C(C(=O)OCCN(C)Cc2ccccc2)C1c1cccc([N+](=O)[O-])c1` (stereo not given), which Potency is on record?
Answer: 54.2 µM (active) and 18.8 µM (active)

Question: Which “activity change, negative = cytotoxicity” value does the source give for `CC(=O)c1ccccn1` here?
Answer: -2.08% (inactive)

Question: Which “activity change, negative = cytotoxicity” value does the source give for `O=C(c1ccccc1)c1ccc(O)cc1O` here?
Answer: -8.36% (inactive)

Question: Which Potency does the source give for `c1ccc(Nc2ccccc2)cc1` here?
Answer: inactive

Question: With `COc1ccccc1/C=C/C=O` as the molecule, how does the Potency read?
Answer: inactive

Question: With `COC(=O)c1ccccc1` as the molecule, how does the Potency read?
Answer: inactive

Question: For `CCCCC(CC)COCC1CO1` (stereo not given), which Potency is on record?
Answer: inactive

Question: Which Potency does the source give for `CC(C)OC=O` here?
Answer: inactive
